# Calls of active or inactive are those of the source. The calls were made as follows: active = hit-call score of the fitted dose curve at least 0.9, where 1 is the maximum; inactive = score below 0.9.
# Experiments:
# Conditions in all cases: mRNA level, 48 h; actives raise or lower the signal
# [1] = read-out: Cyclin D2 (CCND2), CCND2 (gene 894); assay: LTEA_HepaRG_CCND2: Life Technologies and Expression Analysis (LTEA) Assay for Cyclin D2 (CCND2) using HepaRG (AID 2283449);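 also: CCND2 transcript measured by TaqMan qRT-PCR and normalised to three housekeeping genes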
# Procedure, shortened: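 Chemicals in 0.5% DMSO, eight half-log concentrations from 100 uM top, were applied in duplicate for 48 h to human HepaRG cells in serum-free induction medium. CCND2 mRNA by TaqMan qRT-PCR, normalised to ACTB/GAPDH/POLR2A; bidirectional fit versus DMSO.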
# [2] = read-out: Cyclin Dependent Kinase Inhibitor 1A (CDKN1A), CDKN1A (gene 1026); assay: LTEA_HepaRG_CDKN1A: Life Technologies and Expression Analysis (LTEA) Assay for Cyclin Dependent Kinase Inhibitor 1A (CDKN1A) using HepaRG (AID 2283450)
# Procedure, shortened: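 HepaRG, 48 h dosing, 8-pt half-log series from 100 uM top, 0.5% DMSO vehicle, duplicates. Readout: TaqMan qRT-PCR of CDKN1A transcript, housekeeping-normalized (ACTB, GAPDH, POLR2A). Up/down curve fit relative to DMSO.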
# [3] = read-out: Cyclin D1 (CCND1), CCND1 (gene 595); assay: LTEA_HepaRG_CCND1: Life Technologies and Expression Analysis (LTEA) Assay for Cyclin D1 (CCND1) using HepaRG (AID 2283451);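 as to AC50: TaqMan qRT-PCR transcript level normalised to ACTB GAPDH and POLR2A housekeeping genes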
# Procedure, shortened: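 qRT-PCR (Fluidigm 96.96 array) read-out of transcript level, housekeeping-normalized (ACTB/GAPDH/POLR2A). HepaRG cells, 48 h chemical exposure, 8-point half-log series from 100 uM, 0.5% DMSO vehicle; gain or loss relative to DMSO baseline.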
# [4] = read-out: catalase (CAT), CAT (gene 847); assay: LTEA_HepaRG_CAT: Life Technologies and Expression Analysis (LTEA) Assay for catalase (CAT) using HepaRG (AID 2283452)
# Procedure, shortened: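 HepaRG cells in serum-free induction medium, 0.5% DMSO vehicle, exposed 48 h in duplicate over 8 half-log concentrations from 100 uM. CAT mRNA measured by qRT-PCR, normalized to ACTB, GAPDH, POLR2A; bidirectional fit versus DMSO.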
# [5] = read-out: flavin-containing dimethylaniline monooxygenases 3 (FMO3), FMO3 (gene 2328); assay: LTEA_HepaRG_FMO3: Life Technologies and Expression Analysis (LTEA) Assay for flavin-containing dimethylaniline monooxygenases 3 (FMO3) using HepaRG (AID 2283453)
# Procedure, shortened: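 Differentiated HepaRG cells in serum-free induction medium, exposed 48 h in duplicate to 8 half-log concentrations up to 100 uM in 0.5% DMSO. FMO3 mRNA by qRT-PCR, normalized to ACTB, GAPDH, POLR2A; bidirectional fit vs DMSO.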
# [6] = read-out: Cytochrome P450 (CYP1A1), CYP1A1 (gene 1543); assay: LTEA_HepaRG_CYP1A1: Life Technologies and Expression Analysis (LTEA) Assay for Cytochrome P450 (CYP1A1) using HepaRG (AID 2283454)
# Procedure, shortened: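 qRT-PCR read-out: CYP1A1 transcript normalized to three housekeeping genes, fitted bidirectionally against 0.5% DMSO vehicle baseline. Human HepaRG cells, 48 h chemical exposure, 8-point half-log series topping at 100 uM.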
# [7] = read-out: CFLAR gene, CFLAR (gene 8837); assay: LTEA_HepaRG_CFLAR: Life Technologies and Expression Analysis (LTEA) Assay for CFLAR gene using HepaRG (AID 2283455)
# Procedure, shortened: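 Differentiated HepaRG cells in serum-free induction medium were exposed 48 h in duplicate to eight half-log concentrations up to 100 uM in 0.5% DMSO; mRNA measured by TaqMan qRT-PCR, normalized to ACTB, GAPDH, POLR2A; bidirectional fitting versus DMSO.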
# [8] = read-out: Forkhead box O1 (FOXO1), FOXO1 (gene 2308); assay: LTEA_HepaRG_FOXO1: Life Technologies and Expression Analysis (LTEA) Assay for Forkhead box O1 (FOXO1) using HepaRG (AID 2283456)
# Procedure, shortened: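 Differentiated HepaRG cells, in serum-free induction medium with 0.5% DMSO, exposed 48 h in duplicate to 8-point half-log series from 100 uM. FOXO1 mRNA measured by TaqMan qRT-PCR, normalized to ACTB, GAPDH, POLR2A; bidirectional fit versus DMSO.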
# [9] = read-out: growth arrest and DNA damage 45 (GADD45A), GADD45A (gene 1647); assay: LTEA_HepaRG_GADD45A: Life Technologies and Expression Analysis (LTEA) Assay for growth arrest and DNA damage 45 (GADD45A) using HepaRG (AID 2283458)
# Procedure, shortened: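 Cells plated and cultured 48 h, switched to serum-free induction medium, then dosed for 48 h (100 uM top, half-log dilutions, 0.5% DMSO). RNA was isolated and transcript measured by Fluidigm qRT-PCR.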
# [10] = read-out: Forkhead box O3 (FOXO3), FOXO3 (gene 2309); assay: LTEA_HepaRG_FOXO3: Life Technologies and Expression Analysis (LTEA) Assay for Forkhead box O3 (FOXO3) using HepaRG (AID 2283459)
# Procedure, shortened: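 Differentiated human HepaRG cells, 48 h post-plating, exposed in duplicate for 48 h in serum-free induction medium; 8-point half-log series from 100 uM in 0.5% DMSO. FOXO3 mRNA by TaqMan qRT-PCR, normalized to ACTB/GAPDH/POLR2A; bidirectional fit versus DMSO.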
# [11] = read-out: ABC Transporter (ABCB1), ABCB1 (gene 5243); assay: LTEA_HepaRG_ABCB1: Life Technologies and Expression Analysis (LTEA) Assay for ABC Transporter (ABCB1) using HepaRG (AID 2283460)
# Procedure, shortened: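 HepaRG cells exposed in duplicate for 48 h in serum-free induction medium to eight half-log concentrations up to 100 uM in 0.5% DMSO. ABCB1 mRNA quantified by qRT-PCR, normalised to ACTB, GAPDH and POLR2A; fitted bidirectionally versus DMSO.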
# [12] = read-out: growth arrest and DNA damage 45 (GADD45B), GADD45B (gene 4616); assay: LTEA_HepaRG_GADD45B: Life Technologies and Expression Analysis (LTEA) Assay for growth arrest and DNA damage 45 (GADD45B) using HepaRG (AID 2283461)
# Procedure, shortened: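 qRT-PCR read-out (Fluidigm TaqMan, housekeeping-normalized) of mRNA change in human HepaRG cells after 48 h chemical exposure; 8-point curve, top 100 uM, half-log steps, 0.5% DMSO vehicle; gain or loss fitted relative to DMSO baseline.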
# [13] = read-out: ABC Transporter (ABCC3), ABCC3 (gene 8714); assay: LTEA_HepaRG_ABCC3: Life Technologies and Expression Analysis (LTEA) Assay for ABC Transporter (ABCC3) using HepaRG (AID 2283462)
# Procedure, shortened: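 qRT-PCR read-out of ABCC3 transcript, normalized to three housekeeping genes (ACTB, GAPDH, POLR2A), after 48 h chemical exposure of human HepaRG cells. Eight half-log concentrations, highest 100 uM, in 0.5% DMSO; gain or loss fitted relative to DMSO baseline.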
# [14] = read-out: ABC Transporter (ABCB11), ABCB11 (gene 8647); assay: LTEA_HepaRG_ABCB11: Life Technologies and Expression Analysis (LTEA) Assay for ABC Transporter (ABCB11) using HepaRG (AID 2283463)
# Procedure, shortened: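 Differentiated human HepaRG cells in serum-free induction medium, dosed in duplicate for 48 h. Eight-point half-log series from 100 uM in 0.5% DMSO; ABCB11 mRNA by qRT-PCR, normalized to ACTB, GAPDH, POLR2A, fitted bidirectionally versus DMSO.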
# [15] = read-out: ABC Transporter (ABCC2), ABCC2 (gene 1244); assay: LTEA_HepaRG_ABCC2: Life Technologies and Expression Analysis (LTEA) Assay for ABC Transporter (ABCC2) using HepaRG (AID 2283464)
# Procedure, shortened: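 qRT-PCR (TaqMan, Fluidigm array) read-out of ABCC2 mRNA, normalized to three housekeeping genes. Differentiated HepaRG cells were treated 48 h in serum-free induction medium with 8-point half-log series from 100 uM in 0.5% DMSO; curves fitted bidirectionally relative to DMSO.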
# [16] = read-out: Broad substrate specificity ATP-binding cassette transporter ABCG2 (Homo sapiens) (UniProt Q9UNQ0); assay: LTEA_HepaRG_ABCG2: Life Technologies and Expression Analysis (LTEA) Assay for ABC Transporter (ABCG2) using HepaRG (AID 2283465)
# Procedure, shortened: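 Differentiated HepaRG cells were exposed for 48 h in serum-free induction medium to 8 half-log concentrations, top 100 uM, in 0.5% DMSO. ABCG2 mRNA was measured by qRT-PCR, normalized to ACTB, GAPDH and POLR2A, with bidirectional fitting versus DMSO.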
# [17] = read-out: ATP-citrate lyase (ACLY), ACLY (gene 47); assay: LTEA_HepaRG_ACLY: Life Technologies and Expression Analysis (LTEA) Assay for ATP-citrate lyase (ACLY) using HepaRG (AID 2283466)
# Procedure, shortened: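 Differentiated HepaRG cells exposed 48 h in serum-free induction medium to eight half-log concentrations up to 100 uM in 0.5% DMSO, duplicates. Transcript measured by Fluidigm TaqMan qRT-PCR, normalized to ACTB, GAPDH, POLR2A; bidirectional fit versus DMSO.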
# [18] = read-out: Peroxisomal acyl-coenzyme A oxidase 1 (ACOX1) gene, ACOX1 (gene 51); assay: LTEA_HepaRG_ACOX1: Life Technologies and Expression Analysis (LTEA) Assay for Peroxisomal acyl-coenzyme A oxidase 1 (ACOX1) gene using HepaRG (AID 2283467)
# Procedure, shortened: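 HepaRG cells, plated 48 h then switched to serum-free induction medium, were exposed in duplicate for 48 h to 8-point half-log concentrations up to 100 uM in 0.5% DMSO. ACOX1 mRNA was measured by qRT-PCR, normalized to ACTB/GAPDH/POLR2A, and fitted bidirectionally versus DMSO.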
# [19] = read-out: Alkaline Phosphatase, Placental (ALPP) gene, ALPP (gene 250); assay: LTEA_HepaRG_ALPP: Life Technologies and Expression Analysis (LTEA) Assay for Alkaline Phosphatase, Placental (ALPP) gene using HepaRG (AID 2283468)
# Procedure, shortened: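 qRT-PCR readout of ALPP mRNA (Fluidigm TaqMan), normalized to ACTB/GAPDH/POLR2A, after 48 h chemical exposure of HepaRG cells; 8-point half-log series, top 100 uM, 0.5% DMSO vehicle. Bidirectional curve fit versus DMSO baseline.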
# Sequence of Broad substrate specificity ATP-binding cassette transporter ABCG2 (Homo sapiens) (Q9UNQ0 whole entry, looked up): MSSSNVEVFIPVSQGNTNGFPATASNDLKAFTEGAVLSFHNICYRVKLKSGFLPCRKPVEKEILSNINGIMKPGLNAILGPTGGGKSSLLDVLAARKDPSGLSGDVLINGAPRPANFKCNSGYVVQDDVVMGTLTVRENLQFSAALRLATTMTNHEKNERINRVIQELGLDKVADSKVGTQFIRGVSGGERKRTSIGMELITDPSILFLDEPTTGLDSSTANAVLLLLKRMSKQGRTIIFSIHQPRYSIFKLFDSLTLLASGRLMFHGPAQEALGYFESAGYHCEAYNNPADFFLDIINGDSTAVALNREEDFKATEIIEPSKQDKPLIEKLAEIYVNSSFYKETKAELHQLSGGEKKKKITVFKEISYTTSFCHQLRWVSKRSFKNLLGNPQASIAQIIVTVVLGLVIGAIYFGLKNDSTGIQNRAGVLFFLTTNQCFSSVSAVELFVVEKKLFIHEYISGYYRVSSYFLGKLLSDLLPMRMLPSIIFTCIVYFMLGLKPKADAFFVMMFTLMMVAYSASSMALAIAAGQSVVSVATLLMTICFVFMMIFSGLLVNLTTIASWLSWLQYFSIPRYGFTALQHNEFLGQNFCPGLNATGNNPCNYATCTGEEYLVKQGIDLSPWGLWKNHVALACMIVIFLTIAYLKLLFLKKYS
smiles,measurement,setting,value
CCCCc1ccc2c(n1)[C@@H](c1ccc(OC)cc1C[C@H](C)C(=O)O)[C@H](C(=O)O)[C@H]2c1ccc2c(c1)OCO2,outcome,[1],inactive
same,outcome,[2],inactive
same,outcome,[3],inactive
same,outcome,[4],inactive
same,outcome,[5],inactive
same,AC50,[6],71.7 µM (active)
same,outcome,[7],inactive
same,outcome,[8],inactive
same,outcome,[9],inactive
same,outcome,[10],inactive
same,outcome,[11],inactive
same,outcome,[12],inactive
same,outcome,[13],inactive
same,outcome,[14],inactive
same,outcome,[15],inactive
same,outcome,[16],inactive
same,outcome,[17],inactive
same,outcome,[18],inactive
same,outcome,[19],inactive
Cc1oc(-c2ccccc2)nc1CCOc1cccc2c1ccn2CCC(=O)O,outcome,[1],inactive
same,AC50,[2],71.2 µM (active)
same,AC50,[3],50 µM (active)
same,AC50,[4],88.3 µM (active)
same,AC50,[5],76.7 µM (active)
same,outcome,[6],inactive
same,AC50,[7],10.7 µM (active)
same,AC50,[8],85.6 µM (active)
same,AC50,[9],75.2 µM (active)
same,outcome,[10],inactive
same,AC50,[11],81.3 µM (active)
same,AC50,[12],75.8 µM (active)
same,outcome,[13],inactive
same,AC50,[14],93.7 µM (active)
same,outcome,[15],inactive
same,AC50,[16],40.2 µM (active)
same,AC50,[17],38.7 µM (active)
same,AC50,[18],0.106 µM (active)
same,AC50,[19],63 µM (active)
CN[C@H]1CC[C@@H](c2ccc(Cl)c(Cl)c2)c2ccc(S(N)(=O)=O)cc21,outcome,[1],inactive
same,outcome,[2],inactive
same,outcome,[3],inactive
same,AC50,[4],50 µM (active)
same,AC50,[5],34.1 µM (active)
same,AC50,[6],76.5 µM (active)
same,outcome,[7],inactive
same,outcome,[8],inactive
same,outcome,[9],inactive
same,outcome,[10],inactive
same,AC50,[11],89.3 µM (active)
same,AC50,[12],80.4 µM (active)
same,AC50,[13],12.6 µM (active)
same,AC50,[14],15.8 µM (active)
same,AC50,[15],63.5 µM (active)
same,outcome,[16],inactive
same,AC50,[17],63.6 µM (active)
same,AC50,[18],12.2 µM (active)
same,AC50,[19],5.79 µM (active)

# From PubChem BioAssay (EPA / NIEHS)
